According to the supplement of paper PMC10849652:
About 7,900 targets were measured; listed, in parts, are those with a hit and a random draw of the rest. About 0.6% of all pairs of compound and target were hits.

Tests used:
Assay in all cases: log2 fold change, soluble protein after heating vs DMSO (PISA); higher = thermal stabilisation; K562 cells, 10 uM, 30 min; active = over 0.2 and 3.5 SD of the protein, either way, in both replicates (recomputed)
[1] = compound: Cc1ccc(NC(=O)c2ccc(CN3CC[C@H](N(C)C)C3)c(C(F)(F)F)c2)cc1Nc1nccc(-c2cncnc2)n1 [bafetinib]
Procedure, shortened: (§1)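 Aliquots of K562 cells (2×10^6 cells/mL) treated with 10 μM compound for 30 min were heated for 3 min over 48°C-58°C. After pooling and extraction in PBS with 0.5% NP-40 at 4°C, soluble protein from a 21,000xg, 90 min spin was quantified by TMTpro 16plex LC-MS/MS with channel sums equalised. Thermal stability is expressed against control samples, from duplicates, as a log2 fold change.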

[2] = compound: Cc1cccc(CC(=O)N2CCc3c2ccc(-c2cn(C)c4ncnc(N)c24)c3F)n1
Procedure, shortened: as §1

[3] = compound: Cc1cn(-c2cc(NC(=O)c3ccc(C)c(Nc4nccc(-c5cccnc5)n4)c3)cc(C(F)(F)F)c2)cn1 [nilotinib]
Procedure, shortened: as §1

[4] = compound: Cc1nc(Nc2n[nH]c3c2CN(C(=O)N[C@H](CN(C)C)c2ccccc2)C3(C)C)c2sccc2n1
Procedure, shortened: as §1

[5] = compound: Cc1nc(Nc2ncc(C(=O)Nc3c(C)cccc3Cl)s2)cc(N2CCN(CCO)CC2)n1 [dasatinib]
Procedure, shortened: as §1

[6] = compound: Cc1ncc(-c2ccnc(Nc3ccc(S(C)(=O)=O)cc3)n2)n1C(C)C
Procedure, shortened: as §1

[7] = compound: Cn1cc(-c2ccc3c(c2)CCN3C(=O)Cc2cccc(C(F)(F)F)c2)c2c(N)ncnc21
Procedure, shortened: as §1

[8] = compound: Cn1cncc1[C@@](N)(c1ccc(Cl)cc1)c1ccc2c(c1)c(-c1cccc(Cl)c1)cc(=O)n2C [tipifarnib]
Procedure, shortened: as §1

[9] = compound: FC(F)(F)c1ccc(/C=C/c2nc(COc3ccc(CCCCn4ccnn4)cc3)co2)cc1 [mubritinib]
Procedure, shortened: as §1

[10] = compound: NC(=O)Nc1cc(-c2cccc(F)c2)sc1C(=O)N[C@H]1CCCNC1
Procedure, shortened: as §1

[11] = compound: NC(=O)c1cnc(N[C@@H]2CCCC[C@@H]2N)nc1Nc1cccc(-n2nccn2)c1
Procedure, shortened: as §1

[12] = compound: NC1(c2ccc(-c3nc4ccn5c(=O)[nH]nc5c4cc3-c3ccccc3)cc2)CCC1
Procedure, shortened: as §1

[13] = compound: NCC(=O)Nc1ccc(-n2nc(C(F)(F)F)cc2-c2ccc3c(ccc4ccccc43)c2)cc1
Procedure, shortened: as §1

[14] = compound: Nc1ccccc1NC(=O)c1ccc(CNC(=O)OCc2cccnc2)cc1 [entinostat]
Procedure, shortened: as §1

[15] = compound: O=C(CCCCCCC(=O)Nc1ccccc1)NO [vorinostat]
Procedure, shortened: as §1

[16] = compound: O=C(CCCCCCNC(=O)c1cnc(N(c2ccccc2)c2ccccc2Cl)nc1)NO [citarinostat]
Procedure, shortened: as §1

[17] = compound: O=C(O)c1ccc2c(c1)nc(Nc1cccc(Cl)c1)c1ccncc12 [silmitasertib]
Procedure, shortened: as §1

[18] = compound: O=C1NC(=O)C(c2cnc3ccccn23)=C1c1cn2c3c(cc(F)cc13)CN(C(=O)N1CCCCC1)CC2
Procedure, shortened: as §1

[19] = compound: c1cc(OCCN2CCCCC2)cc(-c2n[nH]c3ccc(-c4nnc[nH]4)cc23)c1
Procedure, shortened: as §1

[20] = compound: Cn1cc(-c2ccc3nnc(C(F)(F)c4ccc5ncccc5c4)n3n2)cn1
Procedure, shortened: as §1

Measured: log2 fold change

XIAP (UniProt P98170)
UniProt P98170, sequence (P98170 whole entry, looked up): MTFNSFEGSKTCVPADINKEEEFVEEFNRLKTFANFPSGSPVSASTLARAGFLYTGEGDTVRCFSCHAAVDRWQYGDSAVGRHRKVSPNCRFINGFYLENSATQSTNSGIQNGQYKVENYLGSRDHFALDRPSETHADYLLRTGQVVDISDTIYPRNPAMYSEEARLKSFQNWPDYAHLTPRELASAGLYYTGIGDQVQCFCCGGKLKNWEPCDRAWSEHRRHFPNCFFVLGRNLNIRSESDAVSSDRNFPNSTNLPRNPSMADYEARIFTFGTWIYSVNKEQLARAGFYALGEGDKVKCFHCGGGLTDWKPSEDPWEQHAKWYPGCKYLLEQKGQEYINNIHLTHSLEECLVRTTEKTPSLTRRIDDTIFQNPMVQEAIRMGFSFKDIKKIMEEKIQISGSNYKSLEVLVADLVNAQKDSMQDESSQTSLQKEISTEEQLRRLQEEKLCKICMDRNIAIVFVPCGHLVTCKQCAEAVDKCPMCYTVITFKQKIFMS
inactive: [1] -0.111 | [2] -0.046 | [3] 0.366 | [4] 0.061 | [5] -0.027 | [6] -0.288 | [7] 0.029 | [8] -0.078 | [9] 0.095 | [10] -0.004 | [11] -0.12 | [12] -0.113 | [13] -0.001 | [14] 0.009 | [15] 0.053 | [16] 0.091 | [17] -0.029 | [18] -0.047 | [19] -0.106

TMEM8A (UniProt Q9HCN3)
inactive: [1] -0.054 | [2] 0.096 | [3] -0.033 | [4] 0.071 | [5] -0.409 | [6] 0.019 | [7] -0.046 | [20] 0 | [8] 0.047 | [9] -0.001 | [10] -0.059 | [12] -0.393 | [13] -0.048 | [14] -0.485 | [15] -0.077 | [16] -0.037 | [17] 0.053 | [19] -0.056

UBAP2L (UniProt F8W726)
inactive: [1] 0.02 | [2] -0.049 | [3] 0.151 | [4] 0.063 | [6] -0.109 | [8] 0.245 | [9] -0.032 | [12] 0.083 | [15] -0.033 | [16] 0.095 | [17] 0.004 | [19] -0.066

TRABD (UniProt Q9H4I3)
UniProt Q9H4I3, sequence (Q9H4I3 whole entry, looked up): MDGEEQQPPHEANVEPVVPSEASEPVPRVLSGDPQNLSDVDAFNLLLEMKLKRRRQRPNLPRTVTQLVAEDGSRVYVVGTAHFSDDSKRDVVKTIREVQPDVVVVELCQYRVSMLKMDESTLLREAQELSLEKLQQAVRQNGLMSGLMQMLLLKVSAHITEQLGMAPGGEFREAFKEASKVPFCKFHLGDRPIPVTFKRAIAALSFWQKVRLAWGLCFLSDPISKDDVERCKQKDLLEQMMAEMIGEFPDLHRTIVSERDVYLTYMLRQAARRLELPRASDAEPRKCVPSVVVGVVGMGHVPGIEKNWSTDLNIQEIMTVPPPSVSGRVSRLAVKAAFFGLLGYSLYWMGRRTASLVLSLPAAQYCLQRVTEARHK
inactive: [1] 0.202 | [2] -0.038 | [3] 0.185 | [4] 0.02 | [6] -0.093 | [7] 0.145 | [20] -0.013 | [8] 0.012 | [9] -0.032 | [10] 0.008 | [11] -0.006 | [12] 0.1 | [13] 0.157 | [14] -0.022 | [15] 0.009 | [16] -0.014 | [17] 0.188 | [18] 0.055 | [19] -0.026

WEE1 (UniProt P30291)
UniProt P30291, sequence (P30291 whole entry, looked up): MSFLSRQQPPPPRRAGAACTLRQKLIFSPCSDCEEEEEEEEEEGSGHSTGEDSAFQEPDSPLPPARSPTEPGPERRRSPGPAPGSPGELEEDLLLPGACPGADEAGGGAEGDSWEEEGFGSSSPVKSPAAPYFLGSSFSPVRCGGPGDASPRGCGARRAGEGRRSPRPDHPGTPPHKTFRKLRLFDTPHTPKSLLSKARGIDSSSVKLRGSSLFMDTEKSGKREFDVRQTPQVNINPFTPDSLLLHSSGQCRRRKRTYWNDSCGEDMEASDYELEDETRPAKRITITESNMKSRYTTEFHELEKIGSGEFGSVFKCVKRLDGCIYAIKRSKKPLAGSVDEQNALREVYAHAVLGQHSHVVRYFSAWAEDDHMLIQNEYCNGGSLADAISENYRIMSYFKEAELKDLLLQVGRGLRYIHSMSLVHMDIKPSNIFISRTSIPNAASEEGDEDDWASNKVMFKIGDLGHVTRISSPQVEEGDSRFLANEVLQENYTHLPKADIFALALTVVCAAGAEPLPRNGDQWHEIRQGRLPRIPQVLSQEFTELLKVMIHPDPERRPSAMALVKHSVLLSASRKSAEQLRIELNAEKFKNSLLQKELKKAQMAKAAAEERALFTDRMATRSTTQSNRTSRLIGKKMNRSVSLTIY
inactive: [1] -0.152 | [2] -0.062 | [3] 0.182 | [6] 0.311 | [7] -0.043 | [20] -0.037 | [8] -0.037 | [9] 0.394 | [10] -0.455 | [11] 0.205 | [12] 0.04 | [13] -0.045 | [14] 0.47 | [15] 0.05 | [17] -0.122 | [18] 0.089
active: [4] -0.905 | [5] 0.805

VPS35L (UniProt Q7Z3J2)
UniProt Q7Z3J2, sequence (Q7Z3J2 whole entry, looked up): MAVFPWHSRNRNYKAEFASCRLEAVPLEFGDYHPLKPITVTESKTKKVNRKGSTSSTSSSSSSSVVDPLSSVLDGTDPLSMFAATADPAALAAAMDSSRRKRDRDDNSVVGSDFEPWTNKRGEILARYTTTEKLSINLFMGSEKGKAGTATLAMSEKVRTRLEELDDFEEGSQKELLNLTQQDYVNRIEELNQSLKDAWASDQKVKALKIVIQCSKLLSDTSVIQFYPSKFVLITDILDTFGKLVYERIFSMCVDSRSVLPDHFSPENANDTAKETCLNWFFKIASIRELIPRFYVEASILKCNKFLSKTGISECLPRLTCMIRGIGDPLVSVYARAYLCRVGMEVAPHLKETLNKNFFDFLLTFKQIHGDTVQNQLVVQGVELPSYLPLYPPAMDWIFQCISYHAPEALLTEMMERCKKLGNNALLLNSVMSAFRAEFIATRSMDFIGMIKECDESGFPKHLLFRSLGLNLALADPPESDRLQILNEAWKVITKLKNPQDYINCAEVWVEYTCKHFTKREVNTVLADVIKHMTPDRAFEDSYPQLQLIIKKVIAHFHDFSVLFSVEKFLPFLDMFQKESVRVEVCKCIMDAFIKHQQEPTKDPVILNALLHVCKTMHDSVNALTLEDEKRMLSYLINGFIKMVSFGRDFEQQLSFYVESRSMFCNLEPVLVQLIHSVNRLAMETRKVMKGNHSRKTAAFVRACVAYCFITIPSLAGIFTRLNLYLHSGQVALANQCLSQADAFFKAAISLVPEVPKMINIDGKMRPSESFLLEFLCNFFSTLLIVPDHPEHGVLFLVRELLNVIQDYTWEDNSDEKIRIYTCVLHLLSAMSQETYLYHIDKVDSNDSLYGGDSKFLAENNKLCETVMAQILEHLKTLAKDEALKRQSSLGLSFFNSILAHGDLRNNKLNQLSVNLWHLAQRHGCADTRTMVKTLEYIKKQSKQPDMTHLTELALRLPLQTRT
inactive: [1] 0.006 | [2] -0.008 | [3] -0.201 | [4] 0.101 | [5] -0.056 | [6] -0.123 | [7] -0.152 | [20] 0.009 | [8] -0.002 | [9] 0.02 | [10] -0.038 | [11] 0.004 | [12] -0.137 | [13] -0.012 | [14] 0.006 | [15] -0.039 | [16] 0.08 | [17] 0.111 | [18] -0.006 | [19] -0.062

USP14 (UniProt P54578)
UniProt P54578, sequence (P54578 whole entry, looked up): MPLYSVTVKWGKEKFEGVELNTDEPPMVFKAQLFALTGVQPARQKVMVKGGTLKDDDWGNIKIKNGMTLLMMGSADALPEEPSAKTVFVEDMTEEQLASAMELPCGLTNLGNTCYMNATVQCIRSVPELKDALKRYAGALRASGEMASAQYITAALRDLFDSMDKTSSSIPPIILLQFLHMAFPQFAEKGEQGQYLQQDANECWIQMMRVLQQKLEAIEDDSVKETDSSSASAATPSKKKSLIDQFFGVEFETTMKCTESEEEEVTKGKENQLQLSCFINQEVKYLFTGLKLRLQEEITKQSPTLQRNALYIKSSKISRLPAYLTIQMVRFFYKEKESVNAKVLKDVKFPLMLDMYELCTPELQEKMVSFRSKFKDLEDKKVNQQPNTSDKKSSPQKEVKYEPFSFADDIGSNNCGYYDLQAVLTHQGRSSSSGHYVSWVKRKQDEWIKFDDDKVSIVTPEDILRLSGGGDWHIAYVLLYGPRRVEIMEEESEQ
inactive: [1] -0.03 | [2] 0.012 | [3] -0.006 | [4] -0.026 | [5] -0.087 | [6] 0.015 | [7] -0.001 | [20] -0.065 | [8] -0.067 | [9] 0.029 | [10] -0.008 | [11] -0.006 | [12] -0.161 | [13] -0.057 | [14] 0.025 | [15] -0.03 | [16] 0.051 | [17] 0.007 | [18] -0.029 | [19] 0.005

VKORC1 (UniProt Q9BQB6)
UniProt Q9BQB6, sequence (Q9BQB6 whole entry, looked up): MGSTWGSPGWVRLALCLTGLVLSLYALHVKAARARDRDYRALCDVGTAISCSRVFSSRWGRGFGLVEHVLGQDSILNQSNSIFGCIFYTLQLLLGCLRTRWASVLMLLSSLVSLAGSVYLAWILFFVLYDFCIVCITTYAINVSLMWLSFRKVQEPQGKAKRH
inactive: [1] -0.062 | [2] 0.045 | [3] -0.008 | [4] 0.013 | [5] -0.049 | [6] -0.013 | [7] 0.105 | [20] 0.081 | [8] 0 | [9] 0.035 | [10] -0.006 | [11] 0 | [12] -0.054 | [13] -0.114 | [14] 0.025 | [15] -0.034 | [16] 0.001 | [17] -0.023 | [19] 0.073

TMEM164 (UniProt Q5U3C3)
UniProt Q5U3C3, sequence (Q5U3C3 whole entry, looked up): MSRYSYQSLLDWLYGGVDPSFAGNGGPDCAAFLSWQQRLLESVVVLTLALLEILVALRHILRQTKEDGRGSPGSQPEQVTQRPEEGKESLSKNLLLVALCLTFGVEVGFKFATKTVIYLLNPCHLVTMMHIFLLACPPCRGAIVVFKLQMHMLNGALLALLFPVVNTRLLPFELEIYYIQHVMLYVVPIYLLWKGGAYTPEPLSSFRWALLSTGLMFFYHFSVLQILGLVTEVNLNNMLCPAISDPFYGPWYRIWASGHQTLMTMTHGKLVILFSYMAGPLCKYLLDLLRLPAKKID
inactive: [1] -0.097 | [2] -0.155 | [3] 0.023 | [4] -0.021 | [5] 0.048 | [6] 0.037 | [7] 0.002 | [8] 0.059 | [9] -0.067 | [10] 0.129 | [11] -0.138 | [12] -0.006 | [13] -0.248 | [14] -0.112 | [15] 0.139 | [16] 0.087 | [17] 0.01 | [18] -0.004 | [19] -0.268

TRIM44 (UniProt Q96DX7)
inactive: [1] -0.033 | [2] -0.01 | [3] -0.024 | [4] -0.023 | [5] -0.029 | [6] 0.026 | [7] 0.002 | [20] 0.051 | [8] -0.041 | [9] 0.065 | [10] 0 | [11] -0.037 | [12] -0.048 | [13] 0.02 | [14] -0.048 | [15] 0.015 | [16] 0.008 | [17] 0.045 | [19] -0.083

TSPAN13 (UniProt O95857)
inactive: [1] -0.101 | [2] 0.014 | [3] 0.056 | [4] -0.035 | [5] -0.163 | [6] -0.095 | [7] -0.038 | [20] 0.095 | [8] -0.008 | [9] 0.226 | [10] -0.091 | [12] -0.125 | [13] 0.03 | [14] -0.109 | [15] 0.002 | [17] 0 | [18] -0.166

TRAPPC11 (UniProt Q7Z392)
inactive: [1] 0.065 | [2] 0.05 | [3] -0.098 | [4] -0.129 | [5] -0.159 | [6] 0.01 | [7] -0.04 | [20] -0.03 | [8] -0.06 | [9] 0.04 | [10] -0.033 | [11] -0.11 | [12] -0.187 | [13] 0.007 | [14] 0.011 | [15] 0.012 | [16] -0.006 | [17] 0.044 | [18] -0.036 | [19] -0.053

TRIM23 (UniProt P36406)
UniProt P36406, sequence (P36406 whole entry, looked up): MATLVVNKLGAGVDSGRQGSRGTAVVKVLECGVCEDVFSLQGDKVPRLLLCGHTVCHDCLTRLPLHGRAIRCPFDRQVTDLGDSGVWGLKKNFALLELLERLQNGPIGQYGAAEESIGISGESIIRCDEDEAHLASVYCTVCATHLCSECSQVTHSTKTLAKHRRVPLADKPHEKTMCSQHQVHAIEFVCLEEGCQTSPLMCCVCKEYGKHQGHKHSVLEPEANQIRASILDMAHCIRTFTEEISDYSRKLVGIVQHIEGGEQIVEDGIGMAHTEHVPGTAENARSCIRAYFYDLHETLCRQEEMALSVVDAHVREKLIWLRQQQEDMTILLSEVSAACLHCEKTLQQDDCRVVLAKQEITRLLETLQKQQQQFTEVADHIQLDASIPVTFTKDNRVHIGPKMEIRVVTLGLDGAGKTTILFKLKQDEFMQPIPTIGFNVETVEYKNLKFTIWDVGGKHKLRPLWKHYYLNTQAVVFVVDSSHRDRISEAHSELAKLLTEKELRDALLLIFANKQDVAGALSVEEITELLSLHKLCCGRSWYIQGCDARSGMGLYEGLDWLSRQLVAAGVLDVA
inactive: [1] -0.006 | [2] -0.121 | [3] -0.091 | [4] 0.001 | [5] -0.004 | [6] 0.088 | [7] 0.126 | [20] 0.002 | [9] 0.028 | [10] -0.025 | [12] -0.02 | [13] -0.083 | [14] -0.01 | [15] 0.06 | [16] 0.015 | [17] -0.044 | [19] -0.026

WDR61 (UniProt Q9GZS3)
inactive: [1] -0.01 | [2] -0.033 | [3] -0.018 | [4] 0.029 | [5] 0.007 | [6] -0.075 | [7] 0.023 | [20] 0.012 | [8] -0.01 | [9] 0.075 | [10] -0.013 | [11] -0.058 | [12] -0.102 | [13] -0.069 | [14] -0.052 | [15] 0 | [16] 0.028 | [17] -0.005 | [18] -0.045 | [19] -0.057

TRIM4 (UniProt Q9C037)
UniProt Q9C037, sequence (Q9C037 whole entry, looked up): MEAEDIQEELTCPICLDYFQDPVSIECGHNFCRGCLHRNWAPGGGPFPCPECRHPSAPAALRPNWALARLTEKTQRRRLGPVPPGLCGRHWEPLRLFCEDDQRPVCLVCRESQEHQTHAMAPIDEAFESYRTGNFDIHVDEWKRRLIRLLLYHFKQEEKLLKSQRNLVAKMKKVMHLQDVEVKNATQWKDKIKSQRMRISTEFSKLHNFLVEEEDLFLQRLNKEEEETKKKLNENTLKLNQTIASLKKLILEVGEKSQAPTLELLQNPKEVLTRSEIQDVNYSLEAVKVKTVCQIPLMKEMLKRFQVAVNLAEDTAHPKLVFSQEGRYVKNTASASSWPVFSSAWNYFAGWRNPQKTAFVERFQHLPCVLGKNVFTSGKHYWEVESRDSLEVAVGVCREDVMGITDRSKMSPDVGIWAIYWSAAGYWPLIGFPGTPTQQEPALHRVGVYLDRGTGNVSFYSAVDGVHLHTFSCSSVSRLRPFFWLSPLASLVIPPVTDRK
inactive: [1] 0.039 | [2] -0.015 | [3] 0.111 | [4] 0.101 | [6] 0.058 | [7] 0.042 | [20] -0.138 | [8] -0.014 | [9] 0.033 | [10] -0.04 | [11] 0.007 | [12] 0.082 | [13] -0.294 | [14] 0.03 | [15] -0.03 | [16] -0.006 | [17] 0.042 | [18] -0.051 | [19] -0.049

UFM1 isoform 2 (UniProt P61960)
UniProt P61960, sequence (P61960 whole entry, looked up): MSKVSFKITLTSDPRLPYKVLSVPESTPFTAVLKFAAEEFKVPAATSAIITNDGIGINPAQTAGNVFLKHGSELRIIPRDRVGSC
inactive: [1] -0.061 | [2] 0.089 | [3] -0.009 | [4] 0.023 | [5] 0.116 | [6] 0.002 | [7] 0.045 | [8] -0.016 | [9] -0.015 | [10] -0.031 | [11] -0.114 | [12] -0.087 | [13] -0.057 | [14] -0.012 | [15] -0.057 | [16] -0.044 | [17] -0.025 | [18] -0.007 | [19] -0.218

UNC119B (UniProt A6NIH7)
UniProt A6NIH7, sequence (A6NIH7 whole entry, looked up): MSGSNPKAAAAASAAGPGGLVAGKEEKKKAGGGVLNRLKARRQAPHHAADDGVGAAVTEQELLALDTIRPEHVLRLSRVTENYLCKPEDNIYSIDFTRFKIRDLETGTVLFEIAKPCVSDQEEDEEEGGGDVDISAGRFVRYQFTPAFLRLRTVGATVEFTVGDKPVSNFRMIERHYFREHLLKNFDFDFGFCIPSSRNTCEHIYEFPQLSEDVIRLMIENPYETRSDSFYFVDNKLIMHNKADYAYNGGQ
inactive: [1] 0.424 | [2] -0.006 | [3] 0.16 | [4] -0.077 | [5] 0.069 | [6] 0.173 | [7] 0.428 | [20] -0.089 | [8] -0.143 | [9] 0.14 | [10] -0.094 | [11] 0.039 | [12] 0.146 | [13] 0.038 | [14] 0.012 | [15] -0.055 | [16] 0.043 | [17] 0.031 | [19] 0.005
